From PubChem BioAssay
CHRM1 agonist = human M1 muscarinic receptor agonism | P11229 | CHO-K1 hM1, Fluo-8 calcium fluorescence, agonist mode; 0% DMSO, 100% acetylcholine EC100 | activation, % at 3 µM | hit rate 0.33% among 360,000 | AID 588814;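 active means activation above the run's mean compound activation plus 3 SD, cut at about 16% in these data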;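 further: peak over basal fluorescence ratio within a 140 s kinetic read after compound addition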
Target sequence (P11229 whole entry, looked up): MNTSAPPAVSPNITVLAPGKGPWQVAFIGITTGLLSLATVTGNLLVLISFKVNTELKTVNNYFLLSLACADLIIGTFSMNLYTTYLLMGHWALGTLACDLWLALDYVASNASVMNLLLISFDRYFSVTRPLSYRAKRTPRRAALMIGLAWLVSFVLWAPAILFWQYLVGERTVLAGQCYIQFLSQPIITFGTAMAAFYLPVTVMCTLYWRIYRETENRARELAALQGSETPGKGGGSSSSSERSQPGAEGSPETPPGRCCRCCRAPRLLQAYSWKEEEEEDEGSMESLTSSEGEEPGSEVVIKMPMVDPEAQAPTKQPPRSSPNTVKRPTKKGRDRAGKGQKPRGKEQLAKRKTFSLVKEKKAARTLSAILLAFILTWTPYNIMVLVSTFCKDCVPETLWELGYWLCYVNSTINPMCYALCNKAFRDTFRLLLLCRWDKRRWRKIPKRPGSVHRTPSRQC
CHO-K1 Ca antag = M1 antagonist counterscreen hit in parental CHO-K1 cells; ATP-induced calcium, Fluo-8 fluorescence; inhibition, % at 3 µM; hit rate 0.6% among 360,000; AID 602250;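 active means inhibition above a per-plate cutoff, the plate's mean sample inhibition plus 3 SD, cut at about 24% in these data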;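 further: 0% = DMSO plus EC80 ATP and 100% = DMSO alone without ATP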
M1 PAM parental = M1 PAM counterscreen hit in parental CHO-K1 cells; AID 602247; activation, % at 3 µM; hit rate 0.02% among 360,000; ATP EC20, Fluo-8 calcium fluorescence; 0% at ATP EC20, 100% at ATP max;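 active means activation above the run cutoff, the mean activation of all test compounds plus 3 SD, cut at about 40% in these data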;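 further: peak over basal fluorescence ratio in a 140 s read after ATP addition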
M1 antag = blocks human M1 muscarinic receptor | inhibition, % at 3 µM | AID 588852 | P11229 | CHO-K1 hM1, Fluo-8 calcium fluorescence, ACh EC80 antagonist | hit rate 1.3% among 360,000;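 active means percent inhibition above its own plate's cutoff, namely the mean of that plate's compound wells plus 3 SD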;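 further: peak over basal fluorescence ratio during 140 s after agonist addition; 0% = ACh EC80 plus DMSO and 100% = DMSO alone without agonist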
CHRM1 PAM = positive allosteric modulators of human M1 muscarinic receptor. CHO-K1 hM1, Fluo-8 calcium fluorescence, ACh EC20; 0% = ACh EC20, 100% = maximal ACh. activation, % at 3 µM. hit rate 0.088% among 360,000. AID 588819; in the data active means activation above about 19%, passing the limit was not always enough
CHO-K1 Ca ag = counter-screen for M1 agonists: effect in parental CHO-K1 cells; Fluo-8 calcium fluorescence; scaled to maximal ATP response, vehicle zero; activation, % at 3 µM; hit rate 0.48% among 360,000; AID 602248; in the data active means activation above about 15%;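 further: untransfected CHO-K1 host cells lacking M1 receptor as counterscreen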
An asterisk follows results filed as active. Hits are enriched below; roughly 2.3% of the tested compounds scored in any of these assays.

SMILES	CHRM1 agonist	CHO-K1 Ca antag	M1 PAM parental	M1 antag	CHRM1 PAM	CHO-K1 Ca ag
O=S(=O)(c1cnccc1N1CCN(CCO)CC1)N1CCCC1	-8	6	-12	-16	6	0
C=CCC[C@@H](Cc1ccc(F)cc1)C(=O)OC[C@H](Cc1c[nH]c2ccccc12)NC(=O)[C@@H](CC=C)CC(=O)NCCO	1	8	2	1	5	18*
CCOC(=O)Cc1csc(SCC(=O)Nc2cc(Cl)ccc2Oc2ccccc2)n1	-2	29*	1	29	-11	7
O=C(NNC(=S)NC(=O)c1ccccc1)c1cccc([N+](=O)[O-])c1	17*	-13	4	2	-2	12
O=S(=O)(c1cccc(F)c1)N1CCN(Cc2cc3c(cc2Br)OCCO3)CC1	-2	-14	12	-12	9	0
CC(C)(C)c1ccc(C(=O)NC(=O)COC(=O)c2ccc(Br)o2)cc1	-5	-22	12	-19	9	1
O=C(NC(=S)NNC(=O)c1ccccc1O)c1ccc(F)cc1	33*	0	6	2	-9	30*
Cc1cc(C)cc(OCC(=O)Nc2ccc(N3CCN(C(=O)c4ccco4)CC3)cc2)c1	-1	-2	-8	33*	-23	13
O=C1CC(c2cccs2)CC2=C1C(c1ccccc1)n1ncnc1N2 (stereo not drawn)	-8	4	10	-25	0	0
CCN1CCN(c2ncnc3sc(C)c(-c4ccccc4)c23)CC1	-11	-13	-22	29*	-16	2
COc1cc(OC)cc(-c2n[nH]c(=S)n2-c2ccc3c(c2)OCCO3)c1	-4	19	-12	26*	-14	0
O=C(Oc1ccc(C(=S)N2CCOCC2)cc1)c1cccc([N+](=O)[O-])c1	-5	29*	-26	12	-7	0
CCCOc1ccc(Oc2ccc(S(=O)(=O)N3CCN(C)CC3)cn2)cc1	-2	-3	8	-9	4	3
O=C(NC1CCCC1)c1cc(-c2ccc(Cl)cc2)on1	-4	0	-12	26*	-13	1
Cc1ccc(C)c(N2CCN(C(=O)C3CCCN(S(=O)(=O)c4cnc[nH]4)C3)CC2)c1 (stereo not drawn)	-3	23	-10	11	-8	0
O=[N+]([O-])c1cccc(NC(=S)NCCc2ccccc2)c1	-1	31*	-10	8	-12	12
C[C@H](CO)N1C[C@H](C)[C@@H](CN(C)C(=O)Nc2ccc(F)cc2)Oc2ncc(-c3ccc(F)cc3)cc2C1=O	-7	-1	11	-3	-3	0
C=CCc1cc(C=O)cc(OCC)c1O	-9	-3	11	-1	10	0
O=C(O)c1ccc(N/N=C/c2cn(Cc3ccccc3F)c3ccccc23)cc1	5	9	1	5	-2	23*
CN(CC(=O)Nc1ccccc1Br)C(=O)CNC(=O)c1cccs1	-2	9	-18	34*	-4	0
Cc1[nH]c2ccccc2c1C(=O)C(C)OC(=O)c1ccccc1NCCO (stereo not drawn)	1	-1	-8	-5	9	4
CCOc1ccc(Nc2cc(Nc3ccccc3OCC)nc(C=C(C#N)C#N)n2)cc1	-4	-3	4	4	2	16*
COc1ccc(Nc2ncnc3ccccc23)cc1	-2	-14	14	-12	9	1
O=C(O)CC12CC3CC(C1)CC(n1ncc(N4CCC5(CC4)OCCO5)c(Cl)c1=O)(C3)C2	-2	-4	-2	-15	5	0
CCN(C(=O)CSc1nnc(-c2ccco2)n1Cc1ccccc1)C1CCS(=O)(=O)C1 (stereo not drawn)	-4	-19	11	-22	27*	0
SMILES	CHRM1 agonist	CHO-K1 Ca antag	M1 PAM parental	M1 antag	CHRM1 PAM	CHO-K1 Ca ag
Cc1ccc(S(=O)(=O)N2CC3(O)CN(C(=O)OC(C)C)N(C(=O)OC(C)C)CC3(OC(=O)NCc3ccco3)C2)cc1 (stereo not drawn)	-2	-4	5	3	-1	4
COc1cccc(C(NC(C)=O)c2nc(-c3ccc(C)c(C)c3)cs2)c1 (stereo not drawn)	-1	26*	-17	-2	4	0
CCN1CCN(CCn2c(=S)[nH]c3ccccc3c2=O)CC1	-6	-5	11	86*	-25	0
CCOC(=O)c1cnc(-n2nc(C)cc2C)nc1N1CC(C)OC(C)C1 (stereo not drawn)	-4	24*	-6	10	-5	0
C=CCNC(=S)NNC(=O)c1cccn(Cc2cccc(Cl)c2)c1=O	-6	-3	9	21*	-21	0
O=C(COC(=O)c1cc([N+](=O)[O-])ccc1NCCO)Nc1cccc(S(=O)(=O)N2CCCC2)c1	-7	9	2	40*	-19	0
CC(=O)Nc1ccc(SCCC2CCCCN2C)cc1 (stereo not drawn)	-12	-5	-2	25*	-19	0
O=C(OCC#CCSc1nnc(-c2cccc3ccccc23)o1)c1ccco1	-4	3	16	-3	-6	1
CC(C)(C)OC(=O)N[C@H]1C=C[C@@H](OC(=O)CC(=O)OCC(F)(F)F)C1	-1	-20	12	-4	5	1
CCN(CCc1ccccc1)c1ccc2c(c1)C1CC2CCN1C(=O)OCc1ccccc1 (stereo not drawn)	-2	-1	8	-15	11	0
CCOc1cccc(OCCCCN2CCCCC2)c1	-7	-8	3	19*	-23	0
COc1ccc(NC(=O)N(C)C[C@H]2Oc3c(NC(=O)Nc4ccc5c(c4)OCO5)cccc3C(=O)N([C@H](C)CO)C[C@@H]2C)cc1	-2	4	-14	22	-10	3
CC(=O)Nc1ccc(S(=O)(=O)N(C)c2ccc(OCC(=O)Nc3ccccc3C(C)=O)cc2)cc1	-3	15	-19	36*	-15	5
CN1C(=S)SC(C)(NO)C1(C)C (stereo not drawn)	5	-21	12	-21	26*	0
CN(C)CC(=O)N1c2ccccc2Sc2ccc(Cl)cc21	-10	-4	15	99*	-28	5
Cc1cccc(CSC(=N)N)c1	-8	-1	15	4	4	0
COc1cccc(N(C(=O)c2ccco2)C(C(=O)NC2CCCC2)c2cccnc2)c1 (stereo not drawn)	0	24*	-7	15	-3	0
Cc1cccc(C2NC(c3cccc(C)c3)C(C)C(=O)C2C)c1 (stereo not drawn)	1	-17	2	-6	13	-2
COc1cc([N+](=O)[O-])ccc1N=Nc1c(N)[nH]n(-c2ccccc2)c1=O	-9	1	22	-10	14	17*
Cc1csc(=O)n1CC(=O)Nc1ccc(C(C)C)cc1	-4	0	-20	-14	5	0
